Among all 350,000 compounds or so, about 2,400 (0.69%) were called active. The entries come from a sample that favours actives as a whole. Values without a mark were called inactive. Rule as the data show it: active = inhibition above about 41%; inconclusive = no clear call, values can overlap the other calls; inactive = below that.

A short description of this test: EBV LMP1-driven NF-kappaB luciferase reporter inhibitors, primary screen, cell-based, luminescence, single point (AID 504558).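 Also: 0% = neutral control wells and 100% = reference inhibitor control.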 The note with it: LMP1-induced NF-kappaB luciferase reporter cells, at 12.5 µM, hits give high values.
Turning to `NC(N)=Nc1nc(-c2ccccc2)c2cc(Cl)ccc2n1`, the inhibition is -32.8%.

In the case of `COc1ccccc1C(=O)Nc1cccc(C(=O)N2CCOCC2)c1`, the inhibition was -6.8%.

As to `COc1ccccc1-n1c(SCC(=O)Nc2ccc(Cl)cc2)nc(O)c(Cc2ccccc2)c1=O`, the inhibition was -7.65%.

For `Cc1ccsc1C(=O)OCC(=O)c1cc(C)n(CC2CCCO2)c1C` (stereo not given), the inhibition is 63.2% (active).

Take `CC(C)C(C)NC(=O)COc1nc2ccccc2nc1N(C)C1CCCCC1` (stereo not given): the inhibition was -16%.

`CC(=O)N1c2ccc(S(=O)(=O)N3CCC(C(=O)N4CCN(c5ccccc5)CC4)CC3)cc2CC1C` (stereo not given): the inhibition is 4.09%.

Consider `CC(OC(=O)c1ccc(NC(=O)CC#N)cc1)C(=O)Nc1ccc(S(=O)(=O)N2CCCC2)cc1` (stereo not given), for which the inhibition is -2.22%.

Take `COc1ccc(S(=O)(=O)N2CCN(C(=S)NCC3CCCO3)CC2)cc1OC` (stereo not given): the inhibition is 74.2% (active).

Turning to `O=C(NC(Nc1nc2ccc([N+](=O)[O-])cc2s1)(C(F)(F)F)C(F)(F)F)c1ccccc1`, the inhibition is 56.9% (active).

For `O=C(C1=C[C@H](c2ccc(C(F)(F)F)cc2)C[C@H](OCc2ccc(CO)cc2)O1)N1CCN(Cc2ccccc2)CC1`, the inhibition was -10.6%.

For `Cc1cc(Nc2ccc(C)c(C)c2)n2ncnc2n1`, the inhibition was 8.05%.

For the molecule `C/C(=N/Nc1nc(-c2ccccc2)c(CC(=O)O)s1)c1ccccc1`, the inhibition is -38.4%.

With `CCOc1ccc(-c2cc(C(=O)N/N=C/c3ccc(O)cc3)c3ccccc3n2)cc1`, the inhibition is 58.2% (active).

Consider `CCOC(=O)c1cc(-c2sc(NC(=O)c3ccccc3)nc2C)n(-c2ccc(Br)cc2)n1`, for which the inhibition is -16.6%.

Turning to `CSCCC(NC(=O)c1ccco1)C(=O)OCC(=O)Nc1ncc(Cl)c(C)c1Cl` (stereo not given), the inhibition was 59.5% (active).

As for `CC(C)C1CCN(C(=O)C2CCC(=O)N(C3CCCCCC3)C2)CC1` (stereo not given), the inhibition was -25.4%.

Regarding `NC(=O)c1sc2nc3c(c(-c4ccccc4)c2c1N)CCC3`, the inhibition is 44.3% (active).

As to `COc1ccccc1NC(=O)c1ccc2nc(N3C(=O)CCC3=O)sc2c1`, the inhibition was -13.5%.

As to `C[C@H]1NS(=O)(=O)c2cc(Cl)ccc2O[C@@H]1c1ccccc1`, the inhibition is -0.001%.

As for `Cc1c(Cl)cnc(NC(=O)COC(=O)C2CCCC2)c1Cl`, the inhibition is -6.23%.

On to `O=C(NN=Cc1ccc2c(c1)CCC2)c1ccccc1O`, for which the inhibition was -10.8%.

Regarding `CC(=O)c1ccc(Oc2cc(C)nc(-n3nc(C)cc3C)n2)cc1`, the inhibition is 89.4% (active).

In the case of `CN(CCO)c1ccc(/C=N/Nc2nncc3ccccc23)cc1`, the inhibition was 45.7% (active).

With `CCOc1ccc(N/C=C/C(=O)c2cc(OC)c(OC)c(OC)c2)cc1`, the inhibition is -9.23%.

Regarding `C[C@H]1CN([C@@H](C)CO)C(=O)c2cc(C3=CCCCC3)cnc2O[C@@H]1CN(C)C(=O)Cc1ccccc1`, the inhibition is 5.28%.

Take `Cc1ccc(C(=O)NC(C)C(c2cccs2)N2CCOCC2)cc1C` (stereo not given): the inhibition is 3.97%.

In the case of `COc1ccc(CS(=O)/C(Cl)=C(/Cl)C(=O)Nc2ccc(OC)nc2)cc1` (stereo not given), the inhibition was 85% (active).

In the case of `COc1ccccc1OCCCC(=O)Nc1ccc2c(c1)OCCO2`, the inhibition is -0.694%.

As for `CCOC(=O)c1c(C)[nH]c(C)c1S(=O)(=O)NCCCc1ccco1`, the inhibition is -0.931%.

Consider `Cc1cccc(S(=O)(=O)N(C)C[C@H]2OCc3cnnn3CCCC(=O)N([C@@H](C)CO)C[C@H]2C)c1`, for which the inhibition was 2.93%.

Regarding `COc1ccc(Nc2ncnc3ccc(Br)cc23)c(OC)c1`, the inhibition is 69.1% (active).

`Cc1ccccc1C1=N/C(=C/c2cccnc2)C(=O)O1`: the inhibition is 3.85%.

Take `O=C(c1ccc2nc(N3CCOCC3)sc2c1)N1CCN(c2ccc(Cl)cc2)CC1`: the inhibition was 3.45%.

In the case of `C=CCN1CCN(c2ccncc2S(=O)(=O)N2CCN(C)CC2)CC1`, the inhibition was -2.07%.

Regarding `COC(=O)[C@@]1(C)[C@H]2C(=O)N(Cc3ccccc3)C(=O)[C@H]2[C@H]2CN=C(SCC3CC3)N21`, the inhibition was -0.447%.

`O=C1CCC(C(=O)OCC(=O)Nc2ccc(OC(F)F)cc2)=NN1`: the inhibition was -2.22%.

For the molecule `O=C(CSc1ncnc2sccc12)NC1CCS(=O)(=O)C1` (stereo not given), the inhibition was 5.19%.

For the molecule `Cc1ccc(S(=O)(=O)N(CCc2ccccc2)c2ccc3c(c2)C2CC3CCN2C(=O)OCc2ccccc2)cc1` (stereo not given), the inhibition was -3.7%.

Regarding `Cc1ccc([C@H]2N[C@]3(CCCN(Cc4ccccc4)C3=O)[C@H]3C(=O)N(Cc4ccccc4)C(=O)[C@@H]23)cc1`, the inhibition was 4.09%.

Consider `C[C@@H]1CN([C@@H](C)CO)C(=O)CCCn2nncc2CO[C@@H]1CN(C)S(=O)(=O)c1ccc(-c2ccccc2)cc1`, for which the inhibition is -1.13%.

Consider `COc1ccc(NC(=O)N2CCCC2C(=O)NCc2ccccc2Cl)cc1` (stereo not given), for which the inhibition was 86.6% (active).

In the case of `CCc1nnc(NC(=O)c2ccc(S(=O)(=O)NC3CCCCC3)cc2)s1`, the inhibition was -6.69%.

For `NC1=CC(=O)C(=O)c2cccnc21`, the inhibition is 12.1%.

In the case of `O=C(COC(=O)c1ccc(S(=O)(=O)N2CCCCCC2)cc1)Nc1ccccc1C(F)(F)F`, the inhibition was -10.6%.

In the case of `Cc1ccc2cc(/C=N/Nc3ccc(C(=O)O)cc3)c(Cl)nc2c1`, the inhibition is -63.4%.

For the molecule `Brc1ccc2ncnc(NCc3cccnc3)c2c1`, the inhibition is 27.2%.

For `COc1ccc(C(=O)NC2=NCCS2)c(OC)c1`, the inhibition was 14.4%.

In the case of `CCOC(=O)C1CCN(C(=O)CC2C(=O)N(Cc3ccccc3)C(C)c3nc4ccccc4n32)CC1` (stereo not given), the inhibition is 14.1%.

On to `O=C(O)CCCCCNc1ncnc2ccc(Br)cc12`, for which the inhibition was 3.15%.

Regarding `Cc1ccc(-c2nnn(CC(=O)N(Cc3ccco3)C(C(=O)NC(C)(C)C)c3ccncc3)n2)o1` (stereo not given), the inhibition was 54.6% (active).

As to `CC[C@]1(C(=O)OC)[C@H]2C(=O)N(Cc3ccccc3)C(=O)[C@H]2[C@H]2CN=C(SCc3ccc(Cl)cc3)N21`, the inhibition was 87.9% (active).

Take `C[C@H](CO)N1C[C@H](C)[C@@H](CN(C)C(=O)c2cccc(F)c2)Oc2cc(-c3cncnc3)ccc2S1(=O)=O`: the inhibition was -0.771%.

For the molecule `CC(=O)Nc1ccc2c3c(ccc([N+](=O)[O-])c13)CC2`, the inhibition was 3.38%.

For `COCc1nnc(NC(=O)c2ccc3c(c2)OCO3)s1`, the inhibition was 7.49%.

Take `CNC(=O)C[C@H]1C(=O)N(c2ccc(OC)cc2)C[C@@H]1Cc1ccccc1`: the inhibition is -2.06%.

Take `CC1=C(C(=O)N(C)C)CC(CC(=O)NCCN2CCOCC2)C(=O)N1Cc1ccccc1` (stereo not given): the inhibition was -6.42%.

Turning to `COc1ccc(CN2C(=O)C(CC(=O)NC3CCCCC3)CC(C(=O)N3CCOCC3)=C2C)cc1` (stereo not given), the inhibition was 1.44%.

For the molecule `CC1=C(C(=O)N2CCOCC2)CC(CC(=O)NCc2ccco2)C(=O)N1Cc1ccc(F)cc1` (stereo not given), the inhibition is 3.55%.

Consider `COc1ccc(-c2nc(-c3ccccc3)no2)c(OC)c1`, for which the inhibition was 67.3% (active).

Take `CCOc1cc(/C=C(/C#N)c2ccc(Cl)cc2)cc(Cl)c1OCC(=O)O`: the inhibition was 43.8% (active).

In the case of `NC(=O)CSc1nnc(-c2cccc(S(=O)(=O)N3CCOCC3)c2)o1`, the inhibition was 1.36%.

For `CCNC(=S)N1CCN(c2ncccn2)CC1`, the inhibition is -18.8%.

On to `CCCCCCn1c(=O)n2n(c1=O)C[C@]1(OC(=O)NCc3ccc(OC)c(OC)c3)CN(S(=O)(=O)c3ccc(C)cc3)C[C@]1(O)C2`, for which the inhibition was -11.4%.

With `O=C(O)c1ccc(N/N=C/c2ccc3ncccc3c2)cc1`, the inhibition was 44.3% (active).

Consider `CCOc1cccc(/C=C/c2ccc3ccccc3n2)c1OC(C)=O`, for which the inhibition is 17.6%.

In the case of `CC(CN1CCOCC1)OC(=O)c1ccc(Cl)cc1Cl` (stereo not given), the inhibition was -3.67%.

On to `COc1cccc(NC(=O)Nc2ccc(F)cc2)c1`, for which the inhibition was -3.33%.

As to `C/C(COc1ccccc1)=N\NC(=O)c1nnn(-c2nonc2N)c1-c1ccc(C)cc1`, the inhibition was 4.25%.

Regarding `CN(C)C(CNC(=O)c1cccc(S(=O)(=O)N2CCc3ccccc3C2)c1)c1ccccc1` (stereo not given), the inhibition is -16.9%.

`NC(=O)C1(Nc2ccccc2Cl)CCCC1`: the inhibition was -6.12%.

With `Cc1cccc(NC(=O)C2CCCN2S(=O)(=O)c2ccc(F)cc2)c1C` (stereo not given), the inhibition is -1.63%.

Take `CC(=O)Nc1ccc2nc(NC(=O)CS(=O)(=O)c3ccc(F)cc3)sc2c1`: the inhibition was -1.73%.

On to `N#CCCC(C#N)(c1cccnc1)N1CCOCC1` (stereo not given), for which the inhibition was 2.43%.

Consider `COc1cc(C(=O)OCCCN2CCOCC2)cc(OC)c1OC`, for which the inhibition is 1.26%.

Consider `CC(=O)N1CCCc2cc(S(=O)(=O)CCC(=O)N3CCN(c4ccccc4)CC3)ccc21`, for which the inhibition was -0.617%.

With `O=C(/C=C\c1ccc2c(c1)OCO2)NC1(C(=O)Nc2ccc3c(c2)OCCO3)CCCCC1`, the inhibition is -3.03%.

On to `COc1ccc(NC(=O)C/C(C)=N/NC(=O)c2cnccn2)cc1Cl`, for which the inhibition was 0.411%.

In the case of `Cc1ccc(CS(=O)(=O)c2ncc(Cl)c(C(=O)Nc3nnc(C)s3)n2)cc1`, the inhibition was 85.8% (active).

Take `COc1ccc(NS(=O)(=O)c2ccc(NC(=S)NC(=O)/C=C/c3ccc(C)cc3)cc2)nn1`: the inhibition was -1.1%.

With `C=CCOc1ccccc1CNn1c(C)n[nH]c1=S`, the inhibition was -1.28%.

For the molecule `O=c1[nH]c2ccccc2n1C1CCN(CCOc2ccccc2)CC1`, the inhibition is 5.46%.

For the molecule `C[C@@H]1CN([C@@H](C)CO)C(=O)c2c(c3ccccc3n2C)-c2ccccc2CO[C@H]1CN(C)C(=O)C1CC1`, the inhibition was -4.84%.

Regarding `Cc1cccc(-n2ncc(Cl)c(Cl)c2=O)c1`, the inhibition was 52.4% (active).

Regarding `CCCCN(C(C)=O)c1ccc2c(c1)C1CC2CCN1Cc1ccccc1` (stereo not given), the inhibition is 2.88%.

As for `CC(C)=CCc1c(O)c(CC=C(C)C)c2occ(-c3ccc(O)cc3)c(=O)c2c1O`, the inhibition was -4.63%.

`CC1CCCC(C)N1C(=O)COC(=O)c1ccccc1C(=O)c1ccccc1` (stereo not given): the inhibition was -3.93%.

Consider `O=C(c1cccs1)N1C[C@H](n2cc(C3CC3)nn2)[C@@H](O)C[C@@H]1c1ccccc1`, for which the inhibition is 5.6%.

`Cc1cc(Cl)ccc1C(=O)C1CCCN(C(=O)c2ccc3c(c2)OCO3)C1` (stereo not given): the inhibition is -1.16%.

For `C=CCOc1cccc(C2C(C(=O)c3ccc(C)o3)=C(O)C(=O)N2CCN2CCOCC2)c1` (stereo not given), the inhibition was 1.89%.

With `Cc1cc(C)n(-c2c(F)c(F)c(COC(=O)c3ccccc3)c(F)c2F)n1`, the inhibition was -9.15%.

Source of the values: PubChem BioAssay AID504558 (Broad Institute, 2011).
